Bioassay records from PubChem.
Shown are actives, neighbours in structure and some others; about 3.9% of the full set was active somewhere.
CCHF vOTU inh-1: blocks the CCHF virus ovarian tumor domain protease. 370,000 tested, 0.55% active. inhibition, % at 11.5 µM. CCHFV vOTU protease, Pep-AMC fluorescence; further: 0% = vehicle wells with enzyme and 100% = no enzyme wells
GDH-TPI counter: GDH-TPI coupled enzyme inhibition counter-screen; GDH-TPI coupled enzyme counterscreen, NADH absorbance; inhibition, % at 4.8 µM; 360,000 tested, 1.2% active; AID 588335;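 further: 0% = DMSO wells and 100% = wells lacking the enzyme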
Mtb FBA inh: Mtb fructose-bisphosphate aldolase inhibition | P9WQA3 | purified M. tuberculosis FBA, fluorescence read-out | inhibition, % at 1 µM | 360,000 tested, 2.3% active; in the data active means inhibition above about 27%;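 further: 0% = vehicle and 100% = reference inhibitor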
Target sequence (P9WQA3 whole entry, looked up): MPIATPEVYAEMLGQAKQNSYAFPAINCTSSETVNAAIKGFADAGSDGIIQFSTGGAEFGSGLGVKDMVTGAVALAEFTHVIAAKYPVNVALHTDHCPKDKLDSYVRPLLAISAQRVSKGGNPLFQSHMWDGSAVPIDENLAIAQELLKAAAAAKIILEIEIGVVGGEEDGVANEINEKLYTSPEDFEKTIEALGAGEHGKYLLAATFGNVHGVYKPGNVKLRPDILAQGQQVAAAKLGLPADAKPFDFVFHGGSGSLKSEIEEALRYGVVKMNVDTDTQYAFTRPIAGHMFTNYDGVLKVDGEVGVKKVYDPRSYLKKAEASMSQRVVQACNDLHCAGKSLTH
BH1578 lux ind: induces V. cholerae light production without autoinducers; V. cholerae BH1578 lux reporter, luminescence, 6 h; 350,000 tested, 0.16% active; AID 588436; activation, % at 18.7 µM; in the data active means activation mostly above about 9.7%, no sharp cut-off
CCHF vOTU inh-2: CCHFV vOTU protease inhibition, confirmation. shares compounds with CCHF vOTU inh-1. Recombinant CCHFV vOTU, Pep-AMC fluorescence. inhibition, % at 11.5 µM. 1,900 tested, 17% active
Starred values were filed as active, the others as inactive; i = inactive; nt = no result shown. Unless noted, no stated cut-off is given here; in the data, active means inhibition above about 30%; inactive means the rest.

SMILES | CCHF vOTU inh-1 | GDH-TPI counter | Mtb FBA inh | BH1578 lux ind | CCHF vOTU inh-2
COCC(=O)n1cc(C(=O)OC)c2ccccc21 | 12 | 1 | 3 | 7 | nt
Cc1ccc(/C(O)=C2/C(=O)C(=O)N(CC(=O)O)C2c2ccc([N+](=O)[O-])cc2)cc1 (stereo not given) | 2 | 27 | -1 | 0 | nt
CC(=O)N(Cc1ccc(F)cc1)C1=C(NCCc2ccccc2)C(=O)c2ccccc2C1=O | 87* | 11 | -4 | 1 | 63*
Cc1ccccc1NC1=C/C(=N\S(=O)(=O)c2ccc(C(=O)O)cc2)c2ccccc2C1=O | 107* | 5 | -5 | 0 | 101*
CCCCC(=Nc1ccc(N)cc1)C1=C(O)C(C(=O)OC)C(C)(C)CC1=O (stereo not given) | 92* | 25 | -1 | 2 | 8
CC(C)C(=O)N[C@H]1[C@H](O)CCC[C@@]12C(=O)N(Cc1ccccc1)c1ccccc12 | 8 | nt | nt | nt | nt
Cc1ccc(NC(=O)c2ccccc2NS(=O)(=O)c2ccc(Cl)s2)cc1S(=O)(=O)N1CCOCC1 | 31* | 8 | -4 | 0 | 9
Cc1cccc(NC(=O)CN2C(=O)S/C(=C\c3ccc(O)c([N+](=O)[O-])c3)C2=O)c1 | 31* | -2 | -6 | i | 2
CN1c2ccccc2C(C)(C)C12C=Nc1c(cc(N3CCOCC3)c3ccccc13)O2 (stereo not given) | 102* | 8 | -11 | -7 | -16
C[n+]1c(-c2ccccc2)cc2c(=Cc3ccc([N+](=O)[O-])cc3)c3ccccc3n21 | 93* | 9 | -3 | i | 57*
CCOC(=O)N1CCC(NC(=O)CCc2c(C)nc3c(c(C)nn3-c3ccccc3)c2C)CC1 | -4 | 15 | 4 | 0 | nt
N#Cc1nc(COc2ccccc2Cl)oc1NCc1ccco1 | -18 | -2 | -2 | -3 | nt
CCC(NC(=O)Nc1ccc(O)cc1)(C(F)(F)F)C(F)(F)F | 63* | 4 | -1 | 0 | 3
COc1ccccc1C(=O)NC(=S)Nc1ccccc1N1CCCC1 | 41* | -4 | 3 | 0 | 11
CCc1nnc(N/N=C/c2ccccc2F)n1N | 77* | -2 | -2 | 0 | -4
CCOC(=O)N1CCN(C(=O)CCS(=O)(=O)c2cc3c(cc2Cl)NC(=O)CO3)CC1 | 1 | 1 | 2 | 0 | nt
C=CCNC1=C(Cl)C(=O)c2ccccc2C1=O | 68* | 25 | -3 | 0 | 59*
CSc1ccc(-c2nnn(CC(=O)NCc3ccccc3)n2)cc1 | 26 | -4 | 3 | 0 | nt
CCOc1cc(/C=C2/C(=O)N(c3ccccc3)N=C2C)ccc1OC(=O)c1ccco1 | 68* | 2 | -1 | 0 | -2
CC(C)C[C@@H](CN1CCC[C@@H]1CN1C(=S)NC[C@@H]1Cc1ccc(O)cc1)N1C[C@H](Cc2ccc(O)cc2)N(CC2CCCCCC2)C1=S | 32* | nt | 1 | nt | -17
O=C(c1ccc2nc(-c3ccco3)c(-c3ccco3)nc2c1)N1CCN(c2ncccn2)CC1 | 32* | 11 | -7 | 0 | 50*
Cc1ccccc1C(=O)N(C)[C@H]1C[C@H]2c3[nH]c4ccccc4c3CCN2C(=O)[C@H]1[C@H](C)O | -28 | -5 | 7 | 2 | nt
O=C(NCCCN1CCCC1=O)c1cc(S(=O)(=O)N2CCOCC2)c(Cl)cc1Cl | -8 | -2 | -3 | -1 | nt
CCOc1ccc(OCC)c(NC(=O)CN2CCN(c3ccc(C)cc3C)CC2)c1 | 1 | 7 | 8 | i | nt
CC1=NN(c2ccccc2)C(=O)C1 | 87* | 4 | -3 | i | -11
SMILES | CCHF vOTU inh-1 | GDH-TPI counter | Mtb FBA inh | BH1578 lux ind | CCHF vOTU inh-2
Oc1ccc(NCc2ccccc2OCc2ccccc2)cc1 | 51* | 2 | -1 | 0 | 17
CC(C)Sc1nnc(SCC(=O)N(C)C2CCS(=O)(=O)C2)s1 (stereo not given) | -1 | -7 | 0 | 0 | nt
CC(NC(=O)CS(=O)(=O)c1ccccc1)c1ccccc1 (stereo not given) | 36* | 1 | 0 | 0 | -25
CCC(=Nc1ccc(N)cc1)C1=C(O)C(C(=O)OC)C(C)(C)CC1=O (stereo not given) | 105* | 10 | -4 | i | 5
Nn1cnnc1N/N=C/c1ccc(Cl)c([N+](=O)[O-])c1 | 99* | -3 | -12 | -1 | 10
COc1ccc(/C=N/N=C/c2ccc(OC)c(OC)c2)cc1OC | 2 | 9 | 0 | i | nt
CCC(=O)N(CCC(c1ccccc1)c1ccco1)Cc1cccs1 (stereo not given) | 34* | 11 | 2 | i | -10
CN(C)N1C(N)=C(C#N)C(c2ccc(F)cc2)C2=C1CC(C)(C)CC2=O (stereo not given) | 30* | 1 | 0 | -8 | -19
COc1ccc(-c2cc3nc4c(c(N5CCC6(CC5)OCCO6)n3n2)CCC4)cc1 | -13 | 0 | -2 | i | nt
COCCNC(=O)c1c(NC(=O)c2ccc(Br)o2)n(Cc2ccccc2)c2nc3ccccc3nc12 | -8 | 27 | 27 | i | nt
CC(C)(C)c1ccc(C(=O)OCc2c(-c3ccccc3)ncc3ccccc23)cc1 | 30* | 13 | 0 | -1 | -13
COc1cc(/C=C/C(=O)N2CCN(c3n[nH]c(=O)[nH]c3=O)CC2)cc(OC)c1OC | 4 | 13 | 3 | i | nt
CN(C)c1ccc2nc3ccc(=O)cc-3sc2c1 | 76* | 11 | 0 | i | 50*
CC(C)(C)NC(=O)COC(=O)CNC(=O)c1cc(Cl)cc([N+](=O)[O-])c1 | -3 | 3 | 3 | i | nt
COc1nc(Nc2ccc(-c3nc4ccccc4o3)cc2)nc(N2CCOCC2)n1 | -7 | 12 | 5 | -1 | nt
Cc1ccc(S(=O)(=O)Nc2cc(Cl)c(O)c3ncccc23)cc1 | 30* | 17 | 1 | 0 | -3
CCN=C1NC(c2ccc(F)cc2)C(C(=O)OC)=C(C)N1Cc1cccc(C(F)(F)F)c1 (stereo not given) | 36* | nt | nt | nt | -12
COc1ccc(Br)cc1CNC(=O)CCC(=O)N1CCSc2ccccc21 | -6 | 7 | -2 | 0 | nt
Cc1[nH]c(=O)[nH]c(=O)c1S(=O)(=O)N1CCCC(C(=O)N2CCC(Cc3ccccc3)CC2)C1 (stereo not given) | -9 | 5 | -2 | 0 | nt
CCN1CCCC1CNC(=O)c1ccc2c(c1)N(Cc1cccc(Cl)c1)C(=O)c1ccccc1S2(=O)=O (stereo not given) | 13 | 12 | 0 | 0 | nt
O=C1NC(=O)C(=Cc2ccccc2[N+](=O)[O-])S1 | 24 | 9 | -1 | i | nt
CCOc1ccc(/C(O)=C2\C(=O)C(=O)N(CCN(C)C)C2c2cccc(OC)c2OC)cc1Cl (stereo not given) | 30* | 4 | -2 | 7 | -9
CN1CCN(S(=O)(=O)c2cccc(C(=O)N(Cc3nnc(-c4ccc(Cl)cc4)o3)C3CC3)c2)CC1 | 34* | 6 | -1 | -1 | -13
O=C1SCCN1N=Cc1ccc([N+](=O)[O-])o1 | 32* | 22 | 0 | i | -1
